Activity calls are given as the source filed them. Rule for the calls: active = hit-call score of the fitted dose curve at least 0.9, where 1 is the maximum; inactive = score below 0.9.

The experiment in a line: CEETOX_H295R_PROG: CeeTox H295R High-throughput Steroidogenesis Assay for Progesterone (PROG) (AID 2283442).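 For AC50: human H295R adrenal cells primed with 10 µM forskolin before dosing.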 The settings on record: actives raise or lower the signal. The procedure, abridged:
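H295R human adrenal cells were prestimulated with 10 uM forskolin for 48 h, then exposed to test chemical (0.1% DMSO final) for 48 h. Medium progesterone was MTBE-extracted and quantified by HPLC-MS/MS, with bidirectional fitting against DMSO.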
With `COc1cccc(C(=O)NN(C(=O)c2cc(C)cc(C)c2)C(C)(C)C)c1C`, the result was inactive.

For the molecule `O=C(O)c1cc(Oc2ccc(C(F)(F)F)cc2Cl)ccc1[N+](=O)[O-]`, the molecule was called inactive.

`CNC(=O)Oc1cccc2c1OC(C)(C)O2`: the AC50 was 4.74 µM (active).

As to `CC(C1CC1)C(O)(Cn1cncn1)c1ccc(Cl)cc1` (configuration not stated), the AC50 was 2.23 µM (active).

As for `CSc1nnc(C(C)(C)C)c(=O)n1N`, the call was inactive.

In the case of `CCCOCC(=Nc1ccc(Cl)cc1C(F)(F)F)n1ccnc1`, the AC50 is 0.336 µM (active).

For `COP(=O)(NC(C)=O)SC` (configuration not stated), the call was inactive.

In the case of `CCOC(=O)COc1cc(-c2nn(C)c(OC(F)F)c2Cl)c(F)cc1Cl`, the call was inactive.

Consider `CN(C)C(=O)Nc1cccc(C(F)(F)F)c1`, for which the molecule was classed as inactive.

`Nc1nc(N)nc(NC2CC2)n1`: the result was inactive.

As to `CN(C)NC(=O)CCC(=O)O`, the call was inactive.

Consider `CNC(=O)ON=C(SC)C(=O)N(C)C`, for which the molecule was called inactive.

Take `CCc1cccc(C)c1N(C(=O)CCl)C(C)COC` (configuration not stated): the molecule was classed as inactive.

With `CCOP(=S)(OCC)Oc1ccc2c(C)c(Cl)c(=O)oc2c1`, the AC50 is 2.59 µM (active).

With `CNc1cnn(-c2cccc(C(F)(F)F)c2)c(=O)c1Cl`, the molecule was classed as inactive.

In the case of `COc1ccc(C(=CC(=O)N2CCOCC2)c2ccc(Cl)cc2)cc1OC`, the outcome was inactive.

Turning to `CCOP(=O)(NC(C)C)Oc1ccc(SC)c(C)c1` (configuration not stated), the AC50 was 32.2 µM (active).

With `CSc1nc(NC(C)C)nc(NC(C)C)n1`, the molecule was classed as inactive.

With `CC1(C(=O)Nc2ccc(O)c(Cl)c2Cl)CCCCC1`, the AC50 is 7.63 µM (active).

`CCNc1nc(Cl)nc(NC(C)(C)C#N)n1`: the outcome was inactive.

For `CNC(=O)ON=C(C)SC`, the result was inactive.

Take `CC(COc1ccc(Oc2ccccc2)cc1)Oc1ccccn1` (configuration not stated): the outcome was inactive.

As usually defined, the AC50 is the concentration giving half of the maximal activity seen.

These data come from PubChem BioAssay (EPA / NIEHS).
